MEKK3 PB1 HTS: MEKK3-MEK5 PB1 interaction, increase or decrease; Q99759; bead-based flow cytometry, Alexa488-MEK5 binding to MEKK3; actives lie on both sides; 0 = blocked by unlabeled MEK5, 100 = vehicle; binding response (% of control), % at 10 µM; actives 1.4% (n = 290,000);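 active means binding response more than 3 SD above or below the average of its plate-row segment, actives on both sides; inconclusive means wells at one plate position flagged as instrument error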;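 further: Alexa488 bead fluorescence after subtracting the streptavidin-only scavenger bead signal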
NTR1 agonist: NTR1 (human) agonism | P30989 | actives 0.17% (n = 330,000) | activation, % at 20 µM | NTR1-U2OS beta-arrestin-GFP spot imaging, agonist mode;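 active means activation at or above 40% of the spot to cytoplasm intensity ratio, with at least 20 cells analyzed; inconclusive means wells under 20 cells, flagged as cytotoxic or low count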;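 further: 0% = DMSO without peptide and 100% = 100 nM NTR1 peptide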
MEKK2mut PB1 HTS: signal of MEK5 binding to mutant human MEKK2 PB1 domain | AID 1530 | bead flow cytometry, Alexa488-MEK5 binding to MEKK2 mutant | actives 0.35% (n = 290,000) | percent response, % at 10 µM; in the data active means percent response above about 24%, passing the limit was not always enough
TMEM16A act: mouse TMEM16A channel activation, primary screen. HEK293 TMEM16A/YFP-H148Q/I152L, iodide quench fluorescence; hits give low values. B-score at 10 µM. actives 0.3% (n = 340,000). AID 623877;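 active means fluorescence-ratio B-score plate-corrected deviation score at least 3 library SD below zero, with starting fluorescence score within 5 deviations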;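 further: channel opened by trigger with iodide after compound preincubation; score built on the fluorescence ratio of max minus min over baseline; more negative score means more quench and so TMEM16A activation or potentiation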
Target sequence (Q8BHY3 whole entry, looked up): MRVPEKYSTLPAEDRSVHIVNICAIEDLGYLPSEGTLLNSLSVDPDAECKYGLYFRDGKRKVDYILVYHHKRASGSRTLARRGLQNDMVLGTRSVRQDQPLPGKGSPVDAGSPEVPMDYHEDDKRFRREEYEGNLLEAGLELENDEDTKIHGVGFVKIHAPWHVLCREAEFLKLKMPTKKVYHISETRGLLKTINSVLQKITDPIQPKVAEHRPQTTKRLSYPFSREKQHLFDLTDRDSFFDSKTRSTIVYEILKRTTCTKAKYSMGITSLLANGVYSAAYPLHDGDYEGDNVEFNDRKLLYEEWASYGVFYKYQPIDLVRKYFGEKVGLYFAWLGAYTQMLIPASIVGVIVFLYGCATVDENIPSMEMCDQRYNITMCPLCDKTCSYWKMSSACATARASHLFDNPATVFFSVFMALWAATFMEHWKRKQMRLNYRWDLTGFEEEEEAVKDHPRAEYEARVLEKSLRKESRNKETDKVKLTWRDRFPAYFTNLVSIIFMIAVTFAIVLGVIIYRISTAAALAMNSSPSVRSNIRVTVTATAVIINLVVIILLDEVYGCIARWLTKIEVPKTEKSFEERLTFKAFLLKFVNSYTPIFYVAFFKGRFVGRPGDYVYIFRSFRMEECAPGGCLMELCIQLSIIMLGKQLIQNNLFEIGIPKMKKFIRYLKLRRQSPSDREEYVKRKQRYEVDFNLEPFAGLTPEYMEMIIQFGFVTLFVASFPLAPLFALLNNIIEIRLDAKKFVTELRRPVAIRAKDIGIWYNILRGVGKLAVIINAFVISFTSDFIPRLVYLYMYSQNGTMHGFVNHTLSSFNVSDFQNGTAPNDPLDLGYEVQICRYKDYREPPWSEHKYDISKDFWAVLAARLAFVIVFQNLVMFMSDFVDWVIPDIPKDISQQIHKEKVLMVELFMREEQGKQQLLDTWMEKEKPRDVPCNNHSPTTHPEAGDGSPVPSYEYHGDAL
TMEM16A inh: inhibitors of mouse TMEM16A calcium-activated chloride channel; Q8BHY3; HEK293 TMEM16A/YFP iodide influx fluorescence, ionomycin; normalized B-score (activity score, 25-100; higher = stronger inhibition) at 10 µM; actives 1.2% (n = 310,000);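 active means ratio plate-corrected score three or more library SD toward inhibition, starting fluorescence score within five deviations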;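 further: score derived from kinetic fluorescence span divided by baseline fluorescence per well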
MEKK2 WT-MEK5: raises or lowers MEK5 binding to wildtype human MEKK2 PB1 domain. Q9Y2U5. bead flow cytometry, Alexa488-MEK5 binding to MEKK2 WT; actives lie on both sides. binding response (% of control), % at 10 µM. actives 1.1% (n = 290,000). AID 1531; in the data active means binding response below about 67% or above about 130%; inconclusive means no clear call, values can overlap the other calls; inactive means in between
TMEM16A reconf: TMEM16A (mouse) chloride channel inhibition, re-confirmation | shares compounds with TMEM16A inh | actives 39% (n = 2,300) | inhibition, % at 10 µM | HEK293 TMEM16A/YFP-H148Q, iodide quench fluorescence; ionomycin added to raise cell calcium;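 active means mean duplicate percent inhibition, scaled so buffer wells are 0 and the reference blocker 100, over three buffer SD above buffer mean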
TMEM16A Ca cntr: calcium mobilization counter-screen hit for TMEM16A inhibitor series | actives 2% (n = 2,300) | AID 652231 | TMEM16A/YFP HEK293, Fluo4 calcium mobilization | shares compounds with TMEM16A inh | calcium response (% of ionomycin), % at 10 µM;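 active means duplicate-averaged calcium signal over 20% of the ionomycin maximum, relative to buffer baseline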;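 further: each well's signal is peak minus trough fluorescence divided by its pre-addition baseline; 0% = buffer wells and 100% = ionomycin wells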
YFP-HEK293 quench: parental YFP-HEK293 iodide quench counter-screen activity; shares compounds with TMEM16A inh; ionomycin; AID 652233; 2,300 tested, under 10 active; YFP ratio F(max-min)/F0 at 10 µM;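 active means yellow fluorescent protein signal ratio exceeding the buffer control mean by over 5 SD of those controls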;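 further: ratio is mean of duplicate wells from kinetic YFP trace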
ClC-1 inh: rat ClC-1 inhibition, TMEM16A specificity screen; shares compounds with TMEM16A inh; CHO ClC-1-YFP, iodide influx fluorescence quench; iodide control reads 0, buffer control 100; ratio percent, % at 10 µM; 2,300 tested, under 10 active; AID 652236;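 active means duplicate-mean ratio percent above the mean of iodide-only control wells, which defines zero, plus 5 of their SD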;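 further: higher percent means stronger block of ClC-1 iodide influx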
An asterisk follows results filed as active; i = inactive; ? = inconclusive; / = no result given. Rows were chosen to be rich in hits. Some 3.4% of all compounds tested hit in one or more screens of this group.

SMILES | MEKK3 PB1 HTS | NTR1 agonist | MEKK2mut PB1 HTS | TMEM16A act | TMEM16A inh | MEKK2 WT-MEK5 | TMEM16A reconf | TMEM16A Ca cntr | YFP-HEK293 quench | ClC-1 inh
O=C(Nc1ccc(N2CCN(c3ncccc3C(F)(F)F)CC2)nc1)c1cccs1 | 92.0 | 34.0 | -19.0 | i | 25* | 90.0 | 31.0%* | i | -1.2 | -3.5
Cc1ccc(CNC(=O)CCNS(=O)(=O)c2cccc3nsnc23)cc1 | 100.0 | 0.9 | 0.0 | i | 100* | 102.0 | i | i | -0.739 | -3.0
N#C/C(=C\c1ccccc1[N+](=O)[O-])c1nc(C2CC2)cs1 | 96.0 | 4.1 | -1.0 | i | i | 95.0 | / | / | / | /
COC(=O)[C@H](C)NC(=O)NC1CCN(Cc2ccccc2)CC1 | 101.0 | -0.8 | 4.0 | i | i | 108.0 | / | / | / | /
COCCNC(=S)N1CCC(C(=O)c2ccc(C)cc2)CC1 | 99.0 | 0.7 | 1.0 | i | i | 97.0 | / | / | / | /
c1ccc2c(c1)ncn2CCCOc1ccc2c(c1)CCC2 | 92.0 | 3.2 | -7.0 | i | 100* | 93.0 | i | i | -1.14 | -8.5
Nc1cc(=O)[nH]c(SCC(=O)Nc2ccccc2-c2ccccc2)n1 | 101.0 | 3.0 | -5.0 | i | i | 94.0 | / | / | / | /
Cc1ccc(Cn2ncc3c(N4CCN(c5ccc(C)cc5)CC4)ncnc32)cc1 | / | 13.4 | / | i | 100* | / | 23.5%* | i | -1.02 | -10.0
CCc1ccccc1NCC(=O)Nc1ccccc1C(=O)OC | 98.0 | 1.5 | 8.0 | i | i | 105.0 | / | / | / | /
COc1cccc2c1Oc1ncccc1N(C(=O)CCC(=O)NCc1ccccc1Cl)C2 | 98.0 | 0.1 | 4.0 | i | i | 101.0 | / | / | / | /
Cc1cccc(OCCCSc2nc3ccc(C)cc3[nH]2)c1 | 102.0 | 10.5 | 7.0 | i | 100* | 100.0 | 33.0%* | i | -1 | -13.5
CCN(CC)S(=O)(=O)c1cccc(NC(=O)COc2ccc(Cl)cc2Br)c1 | 104.0 | 13.6 | -3.0 | i | 25* | 107.0 | i | i | -0.977 | -8.5
CC(C)CCN1C(=O)C2(OCCCO2)c2cc(Cl)ccc21 | 96.0 | 5.0 | -2.0 | i | i | 96.0 | / | / | / | /
CC(C)OP(=O)(CCP(=O)(OC(C)C)OC(C)C)OC(C)C | 81.0 | -0.1 | -20.0 | i | i | 81.0 | / | / | / | /
CS(=O)(=O)c1ccc(CNC(=O)C2(C(F)(F)F)C/C(=C/CCO)CCCO2)cc1 (stereo unspecified) | 103.0 | -3.0 | -1.0 | i | i | 99.0 | / | / | / | /
N#C/C(=C\c1ccc(N2CCOCC2)o1)C(=O)NC1CCCCC1 | 89.0 | -1.5 | -18.0 | i | i | 89.0 | i | i | -0.935 | -19.0
COc1ccc(C2CC2/C(C)=N/OC(=O)c2cccs2)cc1 (stereo unspecified) | 99.0 | 2.0 | 1.0 | i | i | 105.0 | / | / | / | /
Cc1nc2ccccc2c2c1CC(C(C)(Cl)Br)O2 (stereo unspecified) | 107.0 | 3.3 | 4.0 | i | 25* | 99.0 | 18.0%* | i | -1.02 | -20.0
CCCC1(C(=O)O)NC(c2ccccc2O)C2C(=O)N(Cc3ccccc3)C(=O)C21 (stereo unspecified) | 106.0 | -3.1 | 1.0 | i | 100* | 105.0 | i | i | -0.894 | -6.0
CCCCNC(=S)Nc1ccc(SC(F)F)cc1 | 103.0 | 2.9 | -1.0 | i | 100* | 105.0 | 53.5%* | i | -0.95 | -15.5
CCc1cc(=O)[nH]c(SCCC(F)=C(F)F)n1 | 106.0 | 0.1 | -4.0 | i | i | 99.0 | / | / | / | /
COc1ccccc1-c1ccc(SCc2ccc(C)cc2)nn1 | 99.0 | 6.3 | -4.0 | i | 25* | 96.0 | i | i | -0.879 | -10.0
O=C(NNC(=O)c1ccccc1F)c1cccc(S(=O)(=O)N2CCc3ccccc32)c1 | / | -1.1 | / | i | / | / | / | / | / | /
COc1ccc(NC(=O)c2cnc3sccn3c2=O)cc1 | 103.0 | 2.1 | -3.0 | i | 100* | 96.0 | i | i | -1.03 | -7.0
CCCCN(C)CCn1c(=S)[nH]c2ccc(N3CCOCC3)cc2c1=O | 99.0 | -2.5 | 1.0 | i | 25* | 101.0 | i | i | -0.896 | -5.5
SMILES | MEKK3 PB1 HTS | NTR1 agonist | MEKK2mut PB1 HTS | TMEM16A act | TMEM16A inh | MEKK2 WT-MEK5 | TMEM16A reconf | TMEM16A Ca cntr | YFP-HEK293 quench | ClC-1 inh
CCN(CC)CCn1c(NS(=O)(=O)c2ccc(C)cc2)nc2ccccc21 | / | -2.0 | / | i | / | / | / | / | / | /
COc1ccccc1C(=O)NCC(c1cccs1)N1CCc2ccccc21 (stereo unspecified) | / | 7.2 | / | i | 25* | / | i | i | -0.846 | -5.0
CC(C)(C)NC(=O)CC1C[C@H](C(=O)N2CCOCC2)[C@@]2(C)c3[nH]c4ccccc4c3CCN2C1=O (stereo partly specified) | / | -1.6 | / | / | / | / | / | / | / | /
Cc1ccccc1NC(=S)NNC(=O)c1ccoc1C | 106.0 | 2.3 | 6.0 | i | 100* | 109.0 | i | i | -0.9 | -9.0
Cc1ccc(CN2CCC(n3nccc3NC(=O)CCOc3ccccc3)CC2)o1 | 104.0 | -0.8 | 0.0 | i | i | 102.0 | / | / | / | /
COC(=O)C1C(=O)C(C(=O)/C=C/c2ccccc2)C(=O)CC1(C)C (stereo unspecified) | 101.0 | 0.5 | -5.0 | i | i | 93.0 | / | / | / | /
CN(Cc1ccccc1Br)C(=O)CN1C(=O)NC2(CCCCCC2)C1=O | / | -1.3 | / | i | / | / | / | / | / | /
CCOC(=O)N1CCC(NC(=O)C2CCCN(Cc3nc(-c4cccc(C)c4)oc3C)C2)CC1 (stereo unspecified) | 103.0 | 0.8 | 1.0 | i | 25* | 103.0 | i | i | -1.18 | -18.5
Cc1nn(C)c(C)c1CN(Cc1nc(CCC(C)C)no1)C(C)C | 100.0 | 3.5 | -9.0 | i | 25* | 97.0 | i | i | -1.08 | -20.5

Compound activity deposited in PubChem by several laboratories.
